3CLpro inhibitor = SARS-CoV 3CLpro protease inhibition; P0C6X7; recombinant SARS-CoV 3CLpro, quenched FRET peptide cleavage; inhibition, % at 6 µM; actives 0.14% (n = 290,000); in the data active = inhibition above about 12%
BJeLR viability = BJeLR cell viability loss; BJeLR (HRASV12) viability, CellTiter-Glo ATP luminescence, 48 h; inhibition, % (test concentration not listed); actives 0.17% (n = 300,000); AID 1554; in the data active = inhibition above about 50%
PrPC surface inh = cell surface PrPC inhibition, primary TR-FRET screen. P04156. inhibition, % at 13.8 µM. TR-FRET read-out. actives 0.43% (n = 370,000); in the data active = inhibition above about 24%; also: 0% = median of the test wells and 100% = reference compound wells
PrP UTR inh = suppresses PrP 5' UTR mRNA reporter expression; cell-based PrP 5' UTR mRNA reporter, plate reader; inhibition, % (test concentration not listed); actives 0.35% (n = 340,000); in the data active = inhibition above about 52%; also: 0 = median of the neutral control wells
Mtb hypoxia rep = Mtb hypoxia fluorescent reporter inhibition | M. tuberculosis hypoxia-regulated fluorescent reporter, fluorescence | fluorescence inhibition, % (no concentration beside the values) | actives 0.1% (n = 300,000) | AID 1159583; in the data active = fluorescence inhibition mostly above about 23%, no sharp cut-off; inactive = mostly below about 17%
RecA intein inh = inhibitors of M. tuberculosis RecA intein splicing. P9WHJ3. cell-free RecA intein splicing, fluorescence. inhibition, % (no concentration beside the values). actives 0.75% (n = 290,000); in the data active = inhibition above about 30%;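 also: 0% = vehicle wells and 100% = reference inhibitor control wells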
Target sequence (P9WHJ3 whole entry, looked up): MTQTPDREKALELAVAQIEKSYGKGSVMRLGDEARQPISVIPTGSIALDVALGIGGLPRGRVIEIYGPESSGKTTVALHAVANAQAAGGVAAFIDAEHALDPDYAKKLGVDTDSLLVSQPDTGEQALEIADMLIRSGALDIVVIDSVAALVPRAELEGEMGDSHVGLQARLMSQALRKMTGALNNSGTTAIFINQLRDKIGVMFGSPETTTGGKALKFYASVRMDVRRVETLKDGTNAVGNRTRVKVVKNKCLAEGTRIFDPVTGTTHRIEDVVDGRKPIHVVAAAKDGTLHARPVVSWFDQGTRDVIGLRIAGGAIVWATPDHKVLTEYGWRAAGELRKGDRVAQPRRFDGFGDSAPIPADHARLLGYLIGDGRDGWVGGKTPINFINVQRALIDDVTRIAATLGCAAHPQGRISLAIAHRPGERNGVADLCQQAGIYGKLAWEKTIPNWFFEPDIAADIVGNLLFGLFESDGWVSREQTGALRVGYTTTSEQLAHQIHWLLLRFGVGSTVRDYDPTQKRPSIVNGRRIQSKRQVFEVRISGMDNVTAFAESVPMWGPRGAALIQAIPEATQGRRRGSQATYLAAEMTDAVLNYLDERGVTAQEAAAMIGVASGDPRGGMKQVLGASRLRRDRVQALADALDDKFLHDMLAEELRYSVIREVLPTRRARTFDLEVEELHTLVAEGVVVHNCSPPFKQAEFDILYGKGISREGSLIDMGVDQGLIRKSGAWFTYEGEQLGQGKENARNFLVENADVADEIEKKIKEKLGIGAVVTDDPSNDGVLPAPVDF
PrP 5UTR single = prion 5' UTR mRNA inhibition, cherry-pick retest | shares compounds with PrP UTR inh | cell-based prion protein 5' UTR reporter, plate reader | inhibition, % at 2.5 µM | actives 48% (n = 1,100) | AID 504592; in the data active = inhibition above about 54%
* = called active by the depositor; ! = not active in a repeat. In the library only some 1.4% were active in any assay of this set; here they are far more common.

Cc1ccc(C=C2CCC(C3CCCC3)C2=O)cc1 (stereo not given) was read as Mtb hypoxia rep 1.
For Cc1cccc(C2C3C(=O)N(Cc4ccccc4)C(=O)C3[C@]3(C)C(=O)N(c4cccc(F)c4)C(=O)N23)c1 (stereo not given in full) the results were Mtb hypoxia rep 3.
Screening Cc1cc(NC2=CC(=O)C(=O)c3ccccc32)no1 returned PrPC surface inh -10, PrP UTR inh 77* and PrP 5UTR single -2.
`CC(C)CNC(=O)COC(=O)C1c2ccccc2Oc2ccccc21` gave 3CLpro inhibitor 4, BJeLR viability 1, PrPC surface inh 7, PrP UTR inh 77*, Mtb hypoxia rep 18, RecA intein inh -2 and PrP 5UTR single -6.
O=C(Nc1ccccn1)c1cc2ccccc2o1 was read as 3CLpro inhibitor -4, BJeLR viability 32, PrPC surface inh -7, PrP UTR inh 59*, Mtb hypoxia rep 1, RecA intein inh -2 and PrP 5UTR single 57*.
For O=C(CC(Nc1ccc(Cl)cc1Cl)C(=O)O)c1ccccc1 (stereo not given) the results were 3CLpro inhibitor -3, BJeLR viability -7, PrPC surface inh -6, PrP UTR inh 63*, Mtb hypoxia rep 9, RecA intein inh -3 and PrP 5UTR single 16.
`COC(=O)c1oc2ccc(Br)cc2c1NC(=O)CCCN1C(=O)c2ccccc2C1=O` gave 3CLpro inhibitor 1, BJeLR viability -6, PrPC surface inh 6, PrP UTR inh 57*, Mtb hypoxia rep -1, RecA intein inh 1 and PrP 5UTR single -12.
Screening COc1ccc(CCc2cc(OC)c(OC)c(OC)c2)cc1 returned PrPC surface inh 12, PrP UTR inh 57* and PrP 5UTR single 88*.
Screening Cc1ccc(S(=O)(=O)N2CCN(C(=O)N(C)C)CC2)cc1 returned 3CLpro inhibitor 0, BJeLR viability -7, PrPC surface inh -1, PrP UTR inh 62*, Mtb hypoxia rep 7, RecA intein inh 1 and PrP 5UTR single -58.
Screening COc1ccccc1C(=O)ON=C(c1ccncc1)c1ccc([N+](=O)[O-])cc1 returned Mtb hypoxia rep -2.
Cc1ccccc1Cn1nc(C)c(NC(=O)c2cc(CC(C)C)on2)c1C was read as 3CLpro inhibitor -1, BJeLR viability 1, PrPC surface inh 7, PrP UTR inh -12, Mtb hypoxia rep -1 and RecA intein inh 1.
`c1c2c(cc3sc(N4CCOCC4)nc13)OCCO2` gave 3CLpro inhibitor -5, BJeLR viability 25, PrPC surface inh 3, PrP UTR inh 56*, Mtb hypoxia rep 15, RecA intein inh -2 and PrP 5UTR single inconclusive.
For CCC(C)(C)C1CCc2[nH]nc(C(=O)NC3CCCC3)c2C1 (stereo not given) the results were PrPC surface inh 0, PrP UTR inh -1 and Mtb hypoxia rep 6.
For COc1cc(C=NNC(=S)NCC2CCCO2)cc(OC)c1OC (stereo not given) the results were Mtb hypoxia rep 14.
COc1ccc(N(C(C)C(=O)NN=Cc2cccnc2)S(C)(=O)=O)cc1 (stereo not given) was read as Mtb hypoxia rep 10.
`NCCNCCNCCN` gave 3CLpro inhibitor 1, BJeLR viability -1, PrPC surface inh -2, PrP UTR inh 89*, RecA intein inh -2 and PrP 5UTR single -58.
For COc1cc(C=NNC(=O)c2ccc(-c3ccccc3)cc2)ccc1OCC(N)=O the results were Mtb hypoxia rep 1.
`COc1cccc(NC(=O)c2nc(SC)ncc2Cl)c1` gave 3CLpro inhibitor -6, BJeLR viability -11, PrPC surface inh 0, PrP UTR inh -18, Mtb hypoxia rep -5 and RecA intein inh 0.
For CS(=O)(=O)N1CCN(c2ncnc3c2cnn3-c2ccccc2)CC1 the results were 3CLpro inhibitor 5, BJeLR viability -6, PrPC surface inh 0, PrP UTR inh 55*, Mtb hypoxia rep 4, RecA intein inh 2 and PrP 5UTR single -28.
`CC(O)C1CN=C(N)N1CCCCC1CCCCC1` (stereo not given) gave Mtb hypoxia rep 12.
For S=c1nc(C2CC2)[nH]c2ccccc12 the results were 3CLpro inhibitor -4, BJeLR viability -2, PrPC surface inh 15, PrP UTR inh -17 and RecA intein inh 0.
COc1ccc(Cl)cc1NC(=O)COC(=O)C=Cc1c(C)nn(C2CCS(=O)(=O)C2)c1Cl (stereo not given) was read as Mtb hypoxia rep 8.
`C#C[C@]1(O)CC[C@H]2[C@@H]3CCc4cc(OC5CCCC5)ccc4[C@H]3CC[C@@]21C` gave 3CLpro inhibitor -2, BJeLR viability 5, PrPC surface inh -2, PrP UTR inh 61*!, RecA intein inh 8 and PrP 5UTR single -13.
`CC(=O)c1cccc(Nc2c3c(nc4ccccc24)CCC3)c1` gave 3CLpro inhibitor 3, BJeLR viability 46, PrPC surface inh 18, PrP UTR inh 38, Mtb hypoxia rep -7 and RecA intein inh 1.
`O=C1c2ccccc2C(=O)c2c1ccc(O)c2O` gave PrPC surface inh -46 and PrP UTR inh -3.
CCC(C)C1NC(=O)c2cc([N+](=O)[O-])cc(I)c2SCC(C(N)=O)NC(=O)C(CCCCN)NC1=O (stereo not given) was read as Mtb hypoxia rep 22.
`CCCCc1c(C)nc2ccc(Br)cc2c1SCCC#N` gave 3CLpro inhibitor -1, Mtb hypoxia rep 4 and RecA intein inh 3.
For Cn1c(=O)oc2cc(S(=O)(=O)N3CCC(C(=O)N4CC=C(c5ccccc5)CC4)CC3)ccc21 the results were 3CLpro inhibitor -4, PrPC surface inh -4, PrP UTR inh 61*, Mtb hypoxia rep 5 and PrP 5UTR single -5.
`COc1ccc(C(=O)Nc2ccc(C)cn2)c(OC)c1` gave 3CLpro inhibitor -4, BJeLR viability 12, PrPC surface inh 2, PrP UTR inh 79*, Mtb hypoxia rep 13, RecA intein inh -3 and PrP 5UTR single 75*.

Bioassay records (PubChem BioAssay)
